Measurements published in PubChem BioAssay (NCATS).
Results filed as inconclusive are left out. Calls of active or inactive are those of the source. Calls follow the shape of the dose curve; as a rule, active = well fitted curve in the direction sought with a large enough effect; inconclusive = small, poorly fitted or top-dose-only effect, or another doubt; inactive = no such curve, though single readings can be large; an effect the other way counts as inactive or inconclusive.

How the values were obtained:
[1] = qHTS of pediatric cancer cell lines to identify multiple opportunities for drug repurposing: Confirmatory screen for BT-12 cells (AID 1347112); also: potency is read from the fitted curve at half-maximal effect; nearly all actives have a fitted effect of over 55% in size
In short: (§1)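 Cells (500-1,000/well) rested 5 h, then received compounds for 48 h; metabolically active cells were measured by CellTiter-Glo luminescence. Final concentrations spanned up to 46 µM (MIPE, 11-point) or 0.59 nM-46 µM (NPC, 8-point) in primary screens, 11-point in follow-ups.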

[2] = qHTS of pediatric cancer cell lines to identify multiple opportunities for drug repurposing: Confirmatory screen for DAOY cells (AID 1347114); also: potency is read from the fitted curve at half-maximal effect; nearly all actives have a fitted effect of over 65% in size
In short: (§2)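 Viability measured as metabolically active cells via CellTiter-Glo luminescence following 48 hours of compound exposure, 11-point dilutions in confirmatory testing. 500-1,000 cells/well plated 5 hours before dosing; controls were DMSO and 2.3 µM bortezomib.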

[3] = qHTS of pediatric cancer cell lines to identify multiple opportunities for drug repurposing: Confirmatory screen for SJ-GBM2 cells (AID 1347116); also: potency is read from the fitted curve at half-maximal effect; nearly all actives have a fitted effect of over 60% in size
In short: as §2

[4] = qHTS of pediatric cancer cell lines to identify multiple opportunities for drug repurposing: Confirmatory screen for BT-37 cells (AID 1347117); also: potency is read from the fitted curve at half-maximal effect; nearly all actives have a fitted effect of over 55% in size
In short: as §1

[5] = qHTS of pediatric cancer cell lines to identify multiple opportunities for drug repurposing: Confirmatory screen for TC32 cells (AID 1347118);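 also: potency is read from the fitted curve at half-maximal effect; cells exposed to compound for 48 h before the read; nearly all actives have a fitted effect of over 65% in size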
In short: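 qHTS, TC32, 48 h drug treatment, CellTiter-Glo luminescence as a proxy for metabolically active cells; primary top concentration 46 µM (MIPE 11-pt, NPC 8-pt); confirmatory 11-pt.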

[6] = qHTS of pediatric cancer cell lines to identify multiple opportunities for drug repurposing: Confirmatory screen for MG 63 (6-TG R) cells (AID 1347119); also: potency is read from the fitted curve at half-maximal effect; nearly all actives have a fitted effect of over 55% in size
In short: as §1

[7] = qHTS of pediatric cancer cell lines to identify multiple opportunities for drug repurposing: Confirmatory screen for control Hh wild type fibroblast cells (AID 1347121); also: nearly all actives have a fitted effect of over 70% in size
In short: as §1

[8] = qHTS of pediatric cancer cell lines to identify multiple opportunities for drug repurposing: Confirmatory screen for U-2 OS cells (AID 1347122); also: potency is read from the fitted curve at half-maximal effect; nearly all actives have a fitted effect of over 65% in size
In short: as §1

[9] = qHTS of pediatric cancer cell lines to identify multiple opportunities for drug repurposing: Primary screen for RD cells (AID 1347104); also: nearly all actives have a fitted effect of over 55% in size
In short: (§3)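 Readout: CellTiter-Glo luminescence, 48 h treatment. Controls DMSO (neutral) and bortezomib 2.3 µM final (positive). Potency and efficacy taken from primary-screen concentration-response curves.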

[10] = qHTS of pediatric cancer cell lines to identify multiple opportunities for drug repurposing: Primary screen for MG 63 (6-TG R) cells (AID 1347105); also: nearly all actives have a fitted effect of over 50% in size
In short: as §3

[11] = qHTS of pediatric cancer cell lines to identify multiple opportunities for drug repurposing: Primary screen for control Hh wild type fibroblast cells (AID 1347106)
In short: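 Viability after 48 h compound treatment at 37C, 500-1,000 cells/well, read as ATP luminescence with CellTiter-Glo. Primary screens used 11-point (MIPE, 0.78 nM-46 µM) or 8-point (NPC, 0.59 nM-46 µM) final concentrations; follow-up screens used 11-point dilutions.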

[12] = qHTS of pediatric cancer cell lines to identify multiple opportunities for drug repurposing: Primary screen for Rh30 cells (AID 1347107); also: series mostly up to about 46 µM; nearly all actives have a fitted effect of over 75% in size
In short: as §1

[13] = qHTS of pediatric cancer cell lines to identify multiple opportunities for drug repurposing: Primary screen for Rh41 cells (AID 1347108);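 also: series mostly up to about 46 µM; luminescence drop marks cytotoxic hits; nearly all actives have a fitted effect of over 70% in size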
In short: as §3

Measured: Potency

CCC1=C[C@@H]2CN(C1)Cc1c([nH]c3ccccc13)[C@@](C(=O)OC)(c1cc3c(cc1OC)N(C)[C@H]1[C@@](O)(C(=O)OC)[C@H](OC(C)=O)[C@]4(CC)C=CCN5CC[C@]31[C@@H]54)C2
active: [1] 52.2 nM | [2] 32.9 nM | [3] 52.2 nM | [4] 26.1 nM | [5] 16.5 nM | [6] 23.3 nM | [8] 185 nM
inactive: [7]

O=C(OCC(O)CO)c1ccccc1Nc1ccnc2c(C(F)(F)F)cccc12 (stereo unspecified)
inactive: [9] | [10] | [11] | [12] | [13]

O=C(O)C1CCC1
inactive: [9] | [10] | [11] | [12] | [13]

Cc1ccc(/C=N/n2c(-c3ccccc3)csc2=S)cc1
inactive: [9] | [10] | [11] | [12] | [13]

CCOC(=O)c1ccc(NC(=O)CN2CCCCC2)cc1
inactive: [9] | [10] | [11] | [12]

Fc1ccc(C(c2ccc(F)cc2)N2CCNCC2)cc1
inactive: [9] | [10] | [11] | [12] | [13]

CCCCNc1ccc(C(=O)OCCN(CC)CC)cc1
inactive: [9] | [10] | [11] | [12]
